# Screening results from PubChem.
# The full list was thinned out, with hits kept by preference.
# IDE exosite inh: insulin-degrading enzyme (human) exo-site inhibition; P14735; purified IDE, FL-6b probe fluorescence polarization; stronger effect = lower value; z-score at 20 µM; actives 6.3% (n = 17,000);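 active means z-score of -3 or lower, meaning strong loss of probe binding signal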;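 further: His-tagged human IDE residues 42-1019 made in E. coli with 30 nM FL-6b probe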
# * = called active by the depositor.
SMILES,IDE exosite inh
CN(C)CC#Cc1ccc([C@@H]2[C@@H](CO)N3C(=O)CN(C(=O)Cc4cccnc4)C[C@@H]23)cc1,2.9
COc1ccc(NC(=O)N2CCCCN3[C@H](C2)[C@@H](c2ccc(-c4ccccc4F)cc2)[C@@H]3CO)cc1,0.93
COc1ccc(-c2ccc([C@@H]3[C@@H](C#N)N(C(=O)C4CCCC4)[C@H]3CO)cc2)cc1,0.9
COCC#Cc1ccc([C@H]2[C@H]3CN(C(=O)C4CCOCC4)CC(=O)N3[C@H]2CO)cc1,0.44
O=C(CN1CCOCC1)N1CCCCN2[C@H](C1)[C@H](c1ccc(-c3ccccc3)cc1)[C@@H]2CO,0.9
O=C(Nc1ccccc1F)N1CC(=O)N2[C@H](CO)[C@@H](c3ccc(-c4cccnc4)cc3)[C@H]2C1,-1.1
O=C(N[C@@H]1CC[C@@H](CCNS(=O)(=O)c2ccc(F)cc2)O[C@@H]1CO)C1CCC1,3.4
COc1ccc(NC(=O)N2CCCCN3[C@H](CO)[C@H](c4ccc(-c5ccccc5C)cc4)[C@H]3C2)cc1,-4.3*
O=C(c1cccnc1)N1CC(=O)N2[C@H](CO)[C@H](c3ccc(/C=C/c4ccccc4)cc3)[C@H]2C1,-16*
CC(=O)NC[C@H]1[C@@H](c2ccc(-c3cccc(F)c3)cc2)[C@@H](CO)N1C(=O)C1CC1,-0.88
Cc1ccccc1-c1ccc([C@@H]2[C@H]3CN(C(=O)c4cccnc4)CC(=O)N3[C@H]2CO)cc1,-20*
COc1ccc(-c2ccc([C@@H]3[C@H]4CN(C(=O)c5cccnc5)CC(=O)N4[C@H]3CO)cc2)cc1,1.7
CN(C)C(=O)c1cccc(-c2ccc([C@H]3[C@H](CO)N4CCCCN(C(=O)C5CCC5)C[C@@H]34)cc2)c1,1.9
COc1ccc(-c2ccc([C@@H]3[C@@H](CO)N4C(=O)CN(C(=O)Cc5ccccn5)C[C@H]34)cc2)cc1,1.1
Cc1ccccc1S(=O)(=O)N1C[C@@H](O)COC[C@@H]2O[C@@H](CC(=O)N3CCCCC3)CC[C@H]21,0.95
Cc1ccccc1-c1ccc(C2[C@H]3CNC[C@@H]2N3S(=O)(=O)c2ccccc2C)cc1 (stereo not given in full),-0.51
N#C[C@H]1[C@@H](c2ccccc2)[C@H](CO)N1C(=O)c1cccnc1,3.6
CCCNC(=O)C[C@H]1CC[C@@H]2[C@H](COC[C@H](O)CN2C(=O)c2ccc(F)cc2)O1,-0.26
C[C@H]1CN([C@@H](C)CO)C(=O)CCCn2nncc2CO[C@H]1CN(C)Cc1ccc2cccnc2c1,0.047
COc1ccccc1-c1ccc([C@H]2[C@H](CO)N3CCCCN(C(=O)c4cccnc4)C[C@@H]23)cc1,-1.3
O=C(C1CCC1)N1CC(=O)N2[C@@H](CO)[C@@H](c3ccc(C#CCc4ccccc4)cc3)[C@@H]2C1,-3.3*
CN(C)CC#Cc1ccc([C@@H]2[C@@H](CO)N3CCCCN(C(=O)NC4CCCC4)C[C@@H]23)cc1,4.4
O=C(c1ccc(F)cc1)N1CC(=O)N2[C@H](CO)[C@@H](c3ccc(C#Cc4ccc(F)cc4)cc3)[C@@H]2C1,2.1
CS(=O)(=O)N1[C@H](C#N)[C@H](c2ccccc2-c2ccccc2F)[C@@H]1CO,-1.3
Cc1ccc(-c2ccc([C@H]3[C@H](CO)N4C(=O)CN(C(=O)c5ccncc5)C[C@@H]34)cc2)cc1,-3.2*
SMILES,IDE exosite inh
Cc1ccccc1-c1ccc(C2[C@@H]3CN(S(=O)(=O)Cc4ccccc4)C[C@H]2N3)cc1 (stereo not given in full),-2.4
CN(C)CC(=O)N1CCCCN2[C@H](C1)[C@H](c1ccc(/C=C/c3ccccc3)cc1)[C@@H]2CO,-7.3*
O=C(NCC[C@@H]1CC[C@@H](NC(=O)c2ccncc2)[C@H](CO)O1)Nc1ccc(Cl)cc1,1.2
COc1ccc(C#Cc2ccc([C@H]3[C@H](CO)N4CCCCN(C(=O)c5ccncc5)C[C@@H]34)cc2)cc1,2.1
C[C@@H]1CN([C@@H](C)CO)C(=O)c2cc(NS(=O)(=O)c3cn(C)cn3)ccc2O[C@H]1CN(C)S(=O)(=O)c1ccc(F)cc1,-0.032
O=C(c1cccc(F)c1)N1CC(=O)N2[C@@H](CO)[C@H](c3ccc(-c4cccnc4)cc3)[C@@H]2C1,1.5
CCC(=O)N1CC(=O)N2[C@H](CO)[C@@H](c3ccc(C#CC(C)C)cc3)[C@@H]2C1,0.36
COCC#Cc1ccc([C@@H]2[C@H](CO)N3CCCCN(C(=O)COC)C[C@@H]23)cc1,1.8
N#Cc1ccc(-c2ccc([C@H]3[C@@H](CO)N4C(=O)CN(C(=O)C5CCCC5)C[C@H]34)cc2)cc1,1.5
OC[C@H]1[C@H](c2ccc(C#Cc3ccccc3F)cc2)[C@@H]2CN(Cc3cncnc3)CCCCN12,-2.3
OC[C@H]1[C@@H](c2ccc(C#Cc3ccccc3F)cc2)[C@H]2CN(Cc3cncnc3)CCCCN21,-2.1
OC[C@H]1[C@@H](c2ccc(/C=C/c3ccccc3)cc2)[C@@H]2CN(Cc3ccncc3)CCCCN12,-7.9*
COCC#Cc1ccc([C@H]2[C@H](CO)N3CCCCN(C(=O)COC)C[C@@H]23)cc1,3.5
COc1cccc(NC(=O)N2CC(=O)N3[C@H](CO)[C@@H](c4ccc(C5=CCCC5)cc4)[C@H]3C2)c1,2.9
CC[C@H]1C/C=C\C[C@H](c2ccccc2)NC(=O)CCC(=O)N1,0.99
COc1ccc(-c2ccc([C@H]3[C@H]4CN(C(=O)C5CCC5)CC(=O)N4[C@H]3CO)cc2)cc1,-0.16
COc1ccccc1NC(=O)N1C[C@@H]2[C@H](c3ccccc31)[C@H](CO)N2C(=O)C1CCCC1,2.9
O=C(NC1CCCC1)N1CCCCN2[C@H](CO)[C@@H](c3ccc(-c4cccnc4)cc3)[C@H]2C1,-0.77
COc1cccc(-c2ccc([C@@H]3[C@@H](C#N)N(C(=O)Cc4ccncc4)[C@@H]3CO)cc2)c1,-10*
COc1ccccc1NC(=O)Nc1ccc2c(c1)C(=O)N(C)[C@H]1CC[C@H](CC(=O)Nc3ccc4c(c3)COC4)O[C@@H]1CO2,-0.18
COc1ccccc1C#Cc1ccc([C@@H]2[C@@H](C#N)N(C(=O)C3CCCCC3)[C@H]2CO)cc1,-8*
COCC#Cc1ccc([C@@H]2[C@H]3CN(C(=O)NC4CCCC4)CCCCN3[C@H]2CO)cc1,1.3
N#C[C@H]1[C@@H](c2ccc(-c3ccccc3F)cc2)[C@H](CO)N1C(=O)C1CCC1,-0.67
COc1ccc(NC(=O)N2CCCCN3[C@@H](CO)[C@H](c4ccc(-c5ccccc5C)cc4)[C@@H]3C2)cc1,-10*
COc1ccc2c3c(n(C)c2c1)[C@@H](CO)N(Cc1cccnc1)CC31CN(C(=O)c2cccnc2)C1,-0.39
SMILES,IDE exosite inh
COCC(=O)N1CCCCN2[C@H](CO)[C@H](c3ccc(-c4cccc(C)c4)cc3)[C@@H]2C1,1.6
COCCNC(=O)C[C@@H]1CC[C@H]2[C@@H](COC[C@H](O)CN2Cc2ccc(Cl)c(Cl)c2)O1,1.4
C[C@@H](O)C#Cc1ccc([C@@H]2[C@H]3CN(C(=O)c4ccncc4)CCCCN3[C@H]2CO)cc1,2.2
COC(=O)c1ccc(CN2CC(=O)N3[C@H](CO)[C@H](c4ccc(Br)cc4)[C@@H]3C2)cc1,-0.79
O=C(Nc1ccccc1)N1CCCCN2[C@@H](CO)[C@@H](c3ccc(C#Cc4cccnc4)cc3)[C@@H]2C1,4.1
COc1ccc(NC(=O)N2CCCCN3[C@H](CO)[C@H](c4ccc(C#Cc5ccccn5)cc4)[C@H]3C2)cc1,0.1
CN(C)C(=O)c1cccc(-c2ccc(C3[C@@H]4CN(S(=O)(=O)c5cccc(Cl)c5)C[C@H]3N4)cc2)c1 (stereo not given in full),0.24
CCCC#Cc1ccc([C@H]2[C@@H](CO)N3C(=O)CN(C(=O)Nc4ccccc4)C[C@H]23)cc1,2.7
N#C[C@@H]1[C@@H](c2ccccc2-c2ccccc2F)[C@H](CO)N1C(=O)C1CCOCC1,3.8
